We go through two sequences from publication PMC7862700, “An all-to-all approach to the identification of sequence-specific readers for epigenetic DNA modifications on cytosine”.

Holding throughout (assay): DAPPL (digital affinity profiling via proximity ligation, sequencing); 10 mM Tris-HCl pH 7.5, 50 mM NaCl, 1 mM DTT, 4% glycerol, room temperature, 30 min; GST-TFs on glutathione beads, 16-mer random dsDNA library, 0.1% formaldehyde crosslink after washing; high values mean tight binding
The target in one experiment is T1, FLI1 (Homo sapiens, UniProt Q01543 1-452).
T1 sequence: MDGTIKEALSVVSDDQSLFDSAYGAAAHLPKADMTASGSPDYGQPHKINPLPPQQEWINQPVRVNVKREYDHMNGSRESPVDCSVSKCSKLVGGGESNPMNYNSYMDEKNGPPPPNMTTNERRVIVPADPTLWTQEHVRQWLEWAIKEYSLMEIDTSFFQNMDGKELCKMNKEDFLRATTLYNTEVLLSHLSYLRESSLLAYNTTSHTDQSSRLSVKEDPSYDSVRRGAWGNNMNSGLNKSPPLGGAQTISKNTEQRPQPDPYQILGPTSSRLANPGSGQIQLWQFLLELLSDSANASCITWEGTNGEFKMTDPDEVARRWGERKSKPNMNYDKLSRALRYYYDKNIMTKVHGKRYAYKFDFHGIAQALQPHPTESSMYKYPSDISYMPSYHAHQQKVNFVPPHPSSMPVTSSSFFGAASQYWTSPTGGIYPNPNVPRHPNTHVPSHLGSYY
The conditions noted are these: protein: recombinant; tags: N-terminal GST; dsDNA, one strand shown. Summed up:
(§1)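 Yeast served to express human transcription factors as GST fusions, which were then captured on glutathione beads and labelled with DNA barcodes. Pooled with a tag-only sample, they were incubated with 200 nmole of a 16-mer random double-stranded DNA library for 30 min at room temperature in Tris/NaCl/DTT/glycerol buffer, washed, crosslinked with 0.1% formaldehyde, ligated by proximity, amplified by PCR and sequenced. Dividing each hexamer's read frequency for a factor by its frequency for the tag-only sample gives the binding signal.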

The target of another experiment is T2, ELK1 (Homo sapiens, UniProt P19419 1-428).
T2 sequence: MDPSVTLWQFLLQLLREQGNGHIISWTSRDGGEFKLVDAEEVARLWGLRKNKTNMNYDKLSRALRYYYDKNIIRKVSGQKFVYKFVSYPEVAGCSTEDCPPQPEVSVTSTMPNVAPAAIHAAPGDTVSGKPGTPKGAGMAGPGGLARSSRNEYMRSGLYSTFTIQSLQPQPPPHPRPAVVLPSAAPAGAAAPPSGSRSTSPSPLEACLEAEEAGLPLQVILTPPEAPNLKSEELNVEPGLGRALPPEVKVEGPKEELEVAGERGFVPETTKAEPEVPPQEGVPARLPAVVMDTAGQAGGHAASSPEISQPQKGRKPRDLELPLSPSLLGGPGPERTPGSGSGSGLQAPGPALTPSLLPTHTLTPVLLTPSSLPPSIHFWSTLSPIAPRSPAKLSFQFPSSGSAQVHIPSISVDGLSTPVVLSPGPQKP
The conditions noted are these: protein: recombinant; tags: N-terminal GST; dsDNA, one strand shown. In outline:
as §1

In a further experiment the target is T3, GABPA (Homo sapiens, UniProt Q06546 1-454).
T3 sequence: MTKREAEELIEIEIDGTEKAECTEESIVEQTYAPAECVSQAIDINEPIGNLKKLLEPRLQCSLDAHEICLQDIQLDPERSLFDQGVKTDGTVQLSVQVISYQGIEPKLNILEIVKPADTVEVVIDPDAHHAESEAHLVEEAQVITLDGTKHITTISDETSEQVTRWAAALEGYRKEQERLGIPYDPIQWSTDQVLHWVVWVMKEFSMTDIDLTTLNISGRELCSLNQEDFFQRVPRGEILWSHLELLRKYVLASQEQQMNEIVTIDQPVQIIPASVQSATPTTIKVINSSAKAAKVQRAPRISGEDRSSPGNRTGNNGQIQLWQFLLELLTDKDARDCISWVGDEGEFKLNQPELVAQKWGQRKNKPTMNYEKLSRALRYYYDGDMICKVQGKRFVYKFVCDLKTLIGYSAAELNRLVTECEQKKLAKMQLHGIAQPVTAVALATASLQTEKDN
The conditions noted are these: protein: recombinant; tags: N-terminal GST; dsDNA, one strand shown. Summed up:
as §1

In another experiment the target is T4, ERG (Homo sapiens, UniProt P11308 1-479).
T4 sequence: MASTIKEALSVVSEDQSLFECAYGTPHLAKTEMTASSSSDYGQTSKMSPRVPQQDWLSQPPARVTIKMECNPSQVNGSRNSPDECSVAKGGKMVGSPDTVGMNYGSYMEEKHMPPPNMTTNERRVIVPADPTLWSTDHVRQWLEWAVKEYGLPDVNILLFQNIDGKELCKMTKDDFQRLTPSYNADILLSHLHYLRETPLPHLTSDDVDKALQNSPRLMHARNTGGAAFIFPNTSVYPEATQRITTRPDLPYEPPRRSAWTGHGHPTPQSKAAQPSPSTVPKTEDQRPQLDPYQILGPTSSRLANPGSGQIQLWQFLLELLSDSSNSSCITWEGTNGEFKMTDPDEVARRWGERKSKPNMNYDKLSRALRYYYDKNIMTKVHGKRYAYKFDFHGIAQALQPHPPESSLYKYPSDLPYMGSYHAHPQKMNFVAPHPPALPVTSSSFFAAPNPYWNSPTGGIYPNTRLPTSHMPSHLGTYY
The conditions noted are these: protein: recombinant; tags: N-terminal GST; dsDNA, one strand shown. Summed up:
as §1

The target in the next experiment is ELF1 (Homo sapiens, UniProt P32519 1-619). Conditions: protein: recombinant; tags: N-terminal GST; dsDNA, one strand shown. In outline:
as §1

Another experiment concerns the target T5, EHF (Homo sapiens, UniProt Q9NZC4 1-300).
T5 sequence: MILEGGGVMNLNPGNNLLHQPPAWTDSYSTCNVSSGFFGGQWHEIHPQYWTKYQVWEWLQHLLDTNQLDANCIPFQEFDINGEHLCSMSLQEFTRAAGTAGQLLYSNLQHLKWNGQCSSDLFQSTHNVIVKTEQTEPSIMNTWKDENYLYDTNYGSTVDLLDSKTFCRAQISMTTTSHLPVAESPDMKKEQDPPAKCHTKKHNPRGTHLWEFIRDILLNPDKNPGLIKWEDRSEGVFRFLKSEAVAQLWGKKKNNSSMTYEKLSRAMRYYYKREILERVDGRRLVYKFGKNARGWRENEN
The conditions noted are these: protein: recombinant; tags: N-terminal GST; dsDNA, one strand shown. In outline: as §1

In another experiment the target is SPIB (Homo sapiens, UniProt Q01892 1-262). The conditions noted are these: protein: recombinant; tags: N-terminal GST; dsDNA, one strand shown. Summed up: as §1
Sequence of SPIB (Q01892 whole entry): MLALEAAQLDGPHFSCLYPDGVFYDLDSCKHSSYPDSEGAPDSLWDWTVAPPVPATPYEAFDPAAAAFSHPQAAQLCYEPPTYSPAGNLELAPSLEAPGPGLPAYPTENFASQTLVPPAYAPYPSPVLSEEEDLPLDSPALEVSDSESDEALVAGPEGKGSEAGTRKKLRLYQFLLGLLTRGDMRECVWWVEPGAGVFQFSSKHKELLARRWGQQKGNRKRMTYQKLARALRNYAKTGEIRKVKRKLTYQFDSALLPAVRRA
In another experiment the target is T6, ELK3 (Homo sapiens, UniProt P41970 1-407).
T6 sequence: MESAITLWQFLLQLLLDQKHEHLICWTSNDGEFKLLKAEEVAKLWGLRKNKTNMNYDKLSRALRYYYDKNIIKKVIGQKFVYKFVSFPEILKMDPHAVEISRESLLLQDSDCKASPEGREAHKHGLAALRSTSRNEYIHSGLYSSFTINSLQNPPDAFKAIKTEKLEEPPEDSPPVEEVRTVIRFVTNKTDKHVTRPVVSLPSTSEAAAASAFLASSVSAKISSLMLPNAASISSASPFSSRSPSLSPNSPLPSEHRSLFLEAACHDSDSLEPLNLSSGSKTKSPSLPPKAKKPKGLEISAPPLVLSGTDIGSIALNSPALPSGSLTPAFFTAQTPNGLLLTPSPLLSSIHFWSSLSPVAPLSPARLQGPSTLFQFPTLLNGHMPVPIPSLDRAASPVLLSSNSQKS
The conditions noted are these: protein: recombinant; tags: N-terminal GST; dsDNA, one strand shown. Summed up:
as §1

A further experiment deals with T7, FEV (Homo sapiens, UniProt Q99581 1-238).
T7 sequence: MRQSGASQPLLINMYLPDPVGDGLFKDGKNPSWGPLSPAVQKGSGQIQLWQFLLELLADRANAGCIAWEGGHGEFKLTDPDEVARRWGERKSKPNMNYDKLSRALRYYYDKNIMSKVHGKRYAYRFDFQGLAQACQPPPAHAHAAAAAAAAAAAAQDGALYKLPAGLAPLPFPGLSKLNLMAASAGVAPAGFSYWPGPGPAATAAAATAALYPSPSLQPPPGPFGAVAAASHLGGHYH
Conditions: protein: recombinant; tags: N-terminal GST; dsDNA, one strand shown. Summed up:
as §1

The target of the next experiment is ETV5 (Homo sapiens, UniProt P41161 1-510). The conditions noted are these: protein: recombinant; tags: N-terminal GST; dsDNA, one strand shown. Summed up:
as §1

The target in another experiment is HSF1 (Homo sapiens, UniProt Q00613 1-529). Conditions: protein: recombinant; tags: N-terminal GST; chain copies: 3; dsDNA, one strand shown. Summed up: as §1
Sequence of HSF1 (Q00613 whole entry): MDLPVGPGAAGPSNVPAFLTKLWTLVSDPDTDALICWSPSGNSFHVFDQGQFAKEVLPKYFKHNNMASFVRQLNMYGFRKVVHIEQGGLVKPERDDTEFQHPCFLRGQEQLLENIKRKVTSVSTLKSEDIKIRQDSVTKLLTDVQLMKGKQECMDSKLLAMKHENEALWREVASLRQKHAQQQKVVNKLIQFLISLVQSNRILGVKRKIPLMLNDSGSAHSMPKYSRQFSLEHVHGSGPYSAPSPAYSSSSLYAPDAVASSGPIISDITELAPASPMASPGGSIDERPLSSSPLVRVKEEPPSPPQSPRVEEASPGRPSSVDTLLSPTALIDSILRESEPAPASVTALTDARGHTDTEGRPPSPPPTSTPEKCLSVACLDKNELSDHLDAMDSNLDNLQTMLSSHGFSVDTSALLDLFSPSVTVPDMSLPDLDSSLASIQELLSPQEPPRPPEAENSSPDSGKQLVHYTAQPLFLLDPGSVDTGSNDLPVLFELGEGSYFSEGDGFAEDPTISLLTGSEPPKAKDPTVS
For another experiment, the target named is T8, SPIC (Homo sapiens, UniProt Q8N5J4 1-248).
T8 sequence: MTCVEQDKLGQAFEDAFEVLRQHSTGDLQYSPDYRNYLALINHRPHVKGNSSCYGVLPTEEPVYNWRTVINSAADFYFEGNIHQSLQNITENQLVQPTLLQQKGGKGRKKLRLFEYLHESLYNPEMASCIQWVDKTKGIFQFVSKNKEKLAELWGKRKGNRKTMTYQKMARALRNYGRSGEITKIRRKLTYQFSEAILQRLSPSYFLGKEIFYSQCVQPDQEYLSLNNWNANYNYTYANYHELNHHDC
Conditions: protein: recombinant; tags: N-terminal GST; dsDNA, one strand shown. In outline: as §1

The target of another experiment is ELF4 (Homo sapiens, UniProt Q99607 1-663). Conditions: protein: recombinant; tags: N-terminal GST; dsDNA, one strand shown. In outline: as §1
Sequence of ELF4 (Q99607 whole entry): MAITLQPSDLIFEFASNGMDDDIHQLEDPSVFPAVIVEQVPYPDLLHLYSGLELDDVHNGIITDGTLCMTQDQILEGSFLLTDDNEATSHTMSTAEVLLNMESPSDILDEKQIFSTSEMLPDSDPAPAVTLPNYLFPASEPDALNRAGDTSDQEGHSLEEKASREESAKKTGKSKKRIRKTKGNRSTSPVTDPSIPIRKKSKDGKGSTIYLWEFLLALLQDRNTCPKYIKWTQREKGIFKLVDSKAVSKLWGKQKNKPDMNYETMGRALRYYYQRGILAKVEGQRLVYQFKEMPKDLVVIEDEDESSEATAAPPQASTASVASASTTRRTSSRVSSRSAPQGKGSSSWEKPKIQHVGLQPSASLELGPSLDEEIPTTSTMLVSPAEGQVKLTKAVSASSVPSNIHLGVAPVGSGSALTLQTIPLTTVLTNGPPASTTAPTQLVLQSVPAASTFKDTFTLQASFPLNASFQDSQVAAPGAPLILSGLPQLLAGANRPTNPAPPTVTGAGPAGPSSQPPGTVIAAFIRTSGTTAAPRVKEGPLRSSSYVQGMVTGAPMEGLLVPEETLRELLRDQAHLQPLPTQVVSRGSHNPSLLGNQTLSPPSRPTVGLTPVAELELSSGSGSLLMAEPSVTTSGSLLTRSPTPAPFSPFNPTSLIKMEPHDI
In another experiment the target is T9, ELK4 (Homo sapiens, UniProt P28324-2 1-405).
T9 sequence: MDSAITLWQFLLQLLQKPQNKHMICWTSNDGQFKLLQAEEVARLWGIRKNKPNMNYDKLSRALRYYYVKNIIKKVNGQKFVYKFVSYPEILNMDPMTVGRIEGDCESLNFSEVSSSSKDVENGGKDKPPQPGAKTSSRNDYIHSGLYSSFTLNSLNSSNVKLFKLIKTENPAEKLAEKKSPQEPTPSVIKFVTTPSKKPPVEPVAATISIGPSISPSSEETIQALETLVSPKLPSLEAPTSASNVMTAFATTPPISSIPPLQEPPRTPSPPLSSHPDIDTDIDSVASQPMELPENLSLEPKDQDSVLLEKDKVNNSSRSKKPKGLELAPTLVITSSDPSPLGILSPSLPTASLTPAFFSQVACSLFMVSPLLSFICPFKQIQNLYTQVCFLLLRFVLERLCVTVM
The conditions noted are these: protein: recombinant; tags: N-terminal GST; dsDNA, one strand shown. In outline: as §1

The target in a further experiment is T10, ETV2 (Homo sapiens, UniProt O00321 1-342).
T10 sequence: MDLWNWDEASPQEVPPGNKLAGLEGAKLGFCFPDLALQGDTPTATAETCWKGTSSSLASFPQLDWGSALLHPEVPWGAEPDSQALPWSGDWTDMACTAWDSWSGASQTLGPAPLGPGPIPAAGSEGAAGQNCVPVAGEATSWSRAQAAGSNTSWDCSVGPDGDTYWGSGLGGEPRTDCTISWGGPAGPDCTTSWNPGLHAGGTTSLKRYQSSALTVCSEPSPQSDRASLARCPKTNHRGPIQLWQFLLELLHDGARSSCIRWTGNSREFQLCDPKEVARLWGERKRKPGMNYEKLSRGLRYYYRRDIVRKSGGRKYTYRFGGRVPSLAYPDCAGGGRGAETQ
The conditions noted are these: protein: recombinant; tags: N-terminal GST; dsDNA, one strand shown. Summed up: as §1

The target of another experiment is ETV1 (Homo sapiens, UniProt P50549 1-477). Conditions: protein: recombinant; tags: N-terminal GST; dsDNA, one strand shown. In outline: as §1
Sequence of ETV1 (P50549 whole entry): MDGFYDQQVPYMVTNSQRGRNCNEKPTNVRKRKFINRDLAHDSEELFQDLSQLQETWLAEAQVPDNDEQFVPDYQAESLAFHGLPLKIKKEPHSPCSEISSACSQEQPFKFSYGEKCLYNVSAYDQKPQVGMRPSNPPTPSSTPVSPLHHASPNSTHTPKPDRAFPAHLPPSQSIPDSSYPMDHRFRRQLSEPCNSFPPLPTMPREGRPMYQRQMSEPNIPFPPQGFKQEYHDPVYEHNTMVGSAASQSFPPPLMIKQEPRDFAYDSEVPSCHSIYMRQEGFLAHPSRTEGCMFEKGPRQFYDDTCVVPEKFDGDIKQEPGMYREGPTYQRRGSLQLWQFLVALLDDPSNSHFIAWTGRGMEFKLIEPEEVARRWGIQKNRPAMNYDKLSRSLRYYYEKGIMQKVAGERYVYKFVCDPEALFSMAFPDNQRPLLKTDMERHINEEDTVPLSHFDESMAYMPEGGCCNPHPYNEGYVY
In a further experiment the target is SPI1 (Homo sapiens, UniProt P17947 1-270). The conditions noted are these: protein: recombinant; tags: N-terminal GST; dsDNA, one strand shown. Summed up: as §1

Sequence of ELF1 (P32519 whole entry): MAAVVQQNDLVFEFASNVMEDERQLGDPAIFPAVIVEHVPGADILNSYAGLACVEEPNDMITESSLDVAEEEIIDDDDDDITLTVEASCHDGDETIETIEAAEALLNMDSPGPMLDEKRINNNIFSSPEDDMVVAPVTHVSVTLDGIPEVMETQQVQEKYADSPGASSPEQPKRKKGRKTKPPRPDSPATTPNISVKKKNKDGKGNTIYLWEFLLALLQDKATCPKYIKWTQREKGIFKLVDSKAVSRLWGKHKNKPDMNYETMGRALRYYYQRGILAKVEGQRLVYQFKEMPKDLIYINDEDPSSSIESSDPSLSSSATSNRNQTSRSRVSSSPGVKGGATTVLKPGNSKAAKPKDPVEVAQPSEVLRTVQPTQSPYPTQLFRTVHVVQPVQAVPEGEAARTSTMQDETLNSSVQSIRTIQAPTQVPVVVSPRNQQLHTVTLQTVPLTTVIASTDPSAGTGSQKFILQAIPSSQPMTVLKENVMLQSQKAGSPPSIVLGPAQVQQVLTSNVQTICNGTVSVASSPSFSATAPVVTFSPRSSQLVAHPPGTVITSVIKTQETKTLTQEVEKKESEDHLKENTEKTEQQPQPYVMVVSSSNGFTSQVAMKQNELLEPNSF
Sequence of ETV5 (P41161 whole entry): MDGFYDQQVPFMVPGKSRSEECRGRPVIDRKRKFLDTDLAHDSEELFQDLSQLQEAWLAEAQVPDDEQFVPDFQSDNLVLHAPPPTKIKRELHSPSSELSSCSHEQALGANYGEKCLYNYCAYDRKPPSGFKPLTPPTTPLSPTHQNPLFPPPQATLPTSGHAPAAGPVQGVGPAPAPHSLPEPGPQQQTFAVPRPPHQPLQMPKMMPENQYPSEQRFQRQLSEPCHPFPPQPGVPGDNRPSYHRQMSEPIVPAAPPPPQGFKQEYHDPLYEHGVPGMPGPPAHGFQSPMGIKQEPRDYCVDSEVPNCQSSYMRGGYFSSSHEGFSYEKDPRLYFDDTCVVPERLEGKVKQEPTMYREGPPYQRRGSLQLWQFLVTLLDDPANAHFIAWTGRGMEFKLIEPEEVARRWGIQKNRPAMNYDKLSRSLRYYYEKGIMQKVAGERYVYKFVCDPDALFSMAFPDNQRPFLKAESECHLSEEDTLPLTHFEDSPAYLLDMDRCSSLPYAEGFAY

As to CGACGA, the binding signal in the experiment with FLI1 was 1.19 fold enrichment (6-mer frequency, TF over GST control); with ELK1, 1.03 fold enrichment (6-mer frequency, TF over GST control); with GABPA, 1.11 fold enrichment (6-mer frequency, TF over GST control); with ERG, 1.18 fold enrichment (6-mer frequency, TF over GST control); with ELF1, 1.09 fold enrichment (6-mer frequency, TF over GST control); in the experiment with EHF it was 1.14 fold enrichment (6-mer frequency, TF over GST control). Besides, the binding signal with SPIB is 1.2 fold enrichment (6-mer frequency, TF over GST control); with ELK3, 1.2 fold enrichment (6-mer frequency, TF over GST control); in the experiment with FEV, 1.1 fold enrichment (6-mer frequency, TF over GST control); in the experiment with ETV5 it was 1.15 fold enrichment (6-mer frequency, TF over GST control); with HSF1 it was 1.16 fold enrichment (6-mer frequency, TF over GST control); with SPIC it was 1.2 fold enrichment (6-mer frequency, TF over GST control). Besides, the binding signal with ELF4 is 1.17 fold enrichment (6-mer frequency, TF over GST control); with ELK4 it was 1.08 fold enrichment (6-mer frequency, TF over GST control); with ETV2 it was 1.01 fold enrichment (6-mer frequency, TF over GST control); with ETV1, 1.07 fold enrichment (6-mer frequency, TF over GST control).
Consider TGCGCG, for which the binding signal was 1.02 fold enrichment (6-mer frequency, TF over GST control) with FLI1; 1.05 fold enrichment (6-mer frequency, TF over GST control) with ELK1; 1.02 fold enrichment (6-mer frequency, TF over GST control) in the experiment with GABPA; 1.04 fold enrichment (6-mer frequency, TF over GST control) with ERG; 1.02 fold enrichment (6-mer frequency, TF over GST control) in the experiment with ELF1; 1.16 fold enrichment (6-mer frequency, TF over GST control) with EHF. Besides, the binding signal with SPI1 is 1.16 fold enrichment (6-mer frequency, TF over GST control); with SPIB, 1.06 fold enrichment (6-mer frequency, TF over GST control); in the experiment with ELK3, 1.11 fold enrichment (6-mer frequency, TF over GST control); in the experiment with FEV, 1.07 fold enrichment (6-mer frequency, TF over GST control); with ETV5, 1.07 fold enrichment (6-mer frequency, TF over GST control); in the experiment with HSF1, 1.15 fold enrichment (6-mer frequency, TF over GST control). Besides, the binding signal was 1.05 fold enrichment (6-mer frequency, TF over GST control) in the experiment with SPIC; 1.05 fold enrichment (6-mer frequency, TF over GST control) with ELF4; 1.16 fold enrichment (6-mer frequency, TF over GST control) in the experiment with ELK4; 1.13 fold enrichment (6-mer frequency, TF over GST control) in the experiment with ETV2; 1.19 fold enrichment (6-mer frequency, TF over GST control) in the experiment with ETV1.
